PubChem BioAssay (NCATS)
Values without a mark were called inactive. Active and inactive are the calls of the source. The call rests on the fitted dose curve; in most records, active means well fitted curve in the direction sought with a large enough effect; inconclusive means small, poorly fitted or top-dose-only effect, or another doubt; inactive means no such curve, though single readings can be large or run the other way.

What follows are molecules tested against Alpha-galactosidase (Coffea arabica) (UniProt Q42656) (assay: Counterscreen for Glucocerebrosidase Inhibitors: qHTS Assay for Coffee Bean alpha-Galactosidase at pH 4.5 (AID 957;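 further: plate controls were enzyme alone for no effect and no enzyme for full effect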)). Details: purified coffee bean alpha-galactosidase, fluorogenic substrate; series mostly up to 76.9 µM; activity change, negative = inhibition: at the top concentration.
Chain of Alpha-galactosidase (Coffea arabica) (Q42656 whole entry, looked up): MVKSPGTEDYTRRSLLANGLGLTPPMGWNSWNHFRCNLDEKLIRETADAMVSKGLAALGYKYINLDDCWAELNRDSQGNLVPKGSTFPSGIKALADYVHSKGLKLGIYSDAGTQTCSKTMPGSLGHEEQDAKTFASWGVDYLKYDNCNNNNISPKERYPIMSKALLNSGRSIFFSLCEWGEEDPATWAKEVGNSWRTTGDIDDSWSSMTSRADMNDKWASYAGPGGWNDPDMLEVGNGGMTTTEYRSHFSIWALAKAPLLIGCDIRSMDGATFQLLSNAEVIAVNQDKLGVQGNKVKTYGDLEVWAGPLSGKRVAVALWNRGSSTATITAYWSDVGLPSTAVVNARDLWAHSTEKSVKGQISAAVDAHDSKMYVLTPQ
Outline: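 Coffee bean alpha-galactosidase 2 nM, substrate 4-MU-alpha-Gal 80 uM, pH 4.5 citrate/Tween-20, 20 min RT. Cpd titration 0.7 nM–77 uM. Stop pH 10, fluorescence 365/440 nm; Hill-equation AC50.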
With `C[C@]12CCC(=O)C=C1CC[C@@H]1[C@@H]2C(=O)C[C@@]2(C)[C@H]1CC[C@]2(O)C(=O)CO` the “activity change, negative = inhibition” value was 0.672%.
For `CCCCNc1cc(C(=O)O)cc(S(N)(=O)=O)c1Oc1ccccc1`, the “activity change, negative = inhibition” value was -2.1%.
For `NCCc1cnc[nH]1`, the “activity change, negative = inhibition” value was -1.38%.
In the case of `Cn1cnc2c1c(=O)[nH]c(=O)n2C`, the “activity change, negative = inhibition” value is reported as -0.161%.
In the case of `CCN(CC)CCOCCOC(=O)C1(c2ccccc2)CCCC1`, the “activity change, negative = inhibition” value is reported as -1%.
In the case of `CCOC(=O)Nc1ccc(NCc2ccc(F)cc2)nc1N`, the “activity change, negative = inhibition” value is reported as 1.35%.
In the case of `Oc1ccc(O)cc1`, the “activity change, negative = inhibition” value is reported as -2.91%.
In the case of `NC(N)=NC(=O)c1nc(Cl)c(N)nc1N`, the “activity change, negative = inhibition” value is reported as -3.02%.
For `CCOC(=O)C(C)(C)Oc1ccc(Cl)cc1`, the “activity change, negative = inhibition” value was 0.246%.
With `CCN(CC)CC(=O)Nc1c(C)cccc1C` the “activity change, negative = inhibition” value was -0.899%.
For `OCCN1CCN(CCCN2c3ccccc3C=Cc3ccccc32)CC1`, the outcome was “inactive”.
`CN(C)CCOC(c1ccccc1)c1ccccc1` was tested, and the “activity change, negative = inhibition” value was 3.34%.
In the case of `NC(N)=NCCC[C@H](N)C(=O)O`, the “activity change, negative = inhibition” value is reported as -0.912%.
For `Clc1ccc(Cn2c(CN3CCCC3)nc3ccccc32)cc1`, the “activity change, negative = inhibition” value was -3.34%.
In the case of `Brc1c(NC2=NCCN2)ccc2nccnc12`, the “activity change, negative = inhibition” value is reported as 1.12%.
With `C[C@]12CCC(=O)C=C1CC[C@@H]1[C@@H]2CC[C@@]2(C)[C@H]1CC[C@]2(O)C(=O)CO` the “activity change, negative = inhibition” value was -2.75%.
In the case of `Cc1nc2sccn2c(=O)c1CCN1CCC(=C(c2ccc(F)cc2)c2ccc(F)cc2)CC1`, the “activity change, negative = inhibition” value is reported as -6.65%.
`CC1=C(CC(=O)O)c2cc(F)ccc2/C1=C\c1ccc(S(C)(=O)=O)cc1` was tested, and the “activity change, negative = inhibition” value was -4.62%.
`CCCCNc1ccc(C(=O)OCCN(C)C)cc1` was tested, and the “activity change, negative = inhibition” value was -0.752%.
In the case of `CCc1cccc(N(C)C(N)=Nc2cccc3ccccc23)c1`, the “activity change, negative = inhibition” value is reported as -8.24%.
With `CCCCNc1c(C(=O)OCC)c(C)nc2c1cnn2CC` the “activity change, negative = inhibition” value was -1.08%.
With `O=C(O)CN(CCOCCOCCN(CC(=O)O)CC(=O)O)CC(=O)O` the “activity change, negative = inhibition” value was 1.22%.
With `N[C@@H](Cc1c[nH]c2ccc(O)cc12)C(=O)O` the “activity change, negative = inhibition” value was -0.761%.
`O=c1[nH]c2ccccc2n1CCCN1CCN(C(c2ccccc2)c2ccccc2)CC1` was tested, and the “activity change, negative = inhibition” value was -1.87%.
With `CC(C)(C)c1ccc(C(O)CCCN2CCC(C(O)(c3ccccc3)c3ccccc3)CC2)cc1` (stereo not drawn) the “activity change, negative = inhibition” value was -3.83%.
`CCCOc1ccccc1-c1nc2n[nH]nc2c(=O)[nH]1` was tested, and the “activity change, negative = inhibition” value was 0.105%.
For `NS(=O)(=O)c1cc2c(cc1Cl)NCNS2(=O)=O`, the “activity change, negative = inhibition” value was -3.42%.
With `CC(C)NCC(O)COc1ccc(COCCOC(C)C)cc1` (stereo not drawn) the “activity change, negative = inhibition” value was -3.29%.
In the case of `COc1ccc2c(c1)c(CC(=O)O)c(C)n2C(=O)c1ccc(Cl)cc1`, the “activity change, negative = inhibition” value is reported as -1.45%.
With `CC1=C(C)C(=O)C(CCCCC#CCCCC#CCO)=C(C)C1=O` the “activity change, negative = inhibition” value was 0.864%.
`OC(CN1CCC(Cc2ccc(F)cc2)CC1)c1ccc(Cl)cc1` (stereo not drawn) was tested, and the “activity change, negative = inhibition” value was 0.164%.
`O=C(Nc1ccc([N+](=O)[O-])cc1Cl)c1cc(Cl)ccc1O` was tested, and the “activity change, negative = inhibition” value was 0.0268%.
In the case of `O=C(O)CP(=O)(O)O`, the “activity change, negative = inhibition” value is reported as -2.8%.
